Consider one sequence from patent US20220289795, “EFFICIENT METHOD FOR PREPARING PPR PROTEIN AND USE OF THE SAME” (EditForce, Inc., published 2022).

This test has as its target T1, NL_v2_PPR14 (Artificial Sequence).
T1 chain: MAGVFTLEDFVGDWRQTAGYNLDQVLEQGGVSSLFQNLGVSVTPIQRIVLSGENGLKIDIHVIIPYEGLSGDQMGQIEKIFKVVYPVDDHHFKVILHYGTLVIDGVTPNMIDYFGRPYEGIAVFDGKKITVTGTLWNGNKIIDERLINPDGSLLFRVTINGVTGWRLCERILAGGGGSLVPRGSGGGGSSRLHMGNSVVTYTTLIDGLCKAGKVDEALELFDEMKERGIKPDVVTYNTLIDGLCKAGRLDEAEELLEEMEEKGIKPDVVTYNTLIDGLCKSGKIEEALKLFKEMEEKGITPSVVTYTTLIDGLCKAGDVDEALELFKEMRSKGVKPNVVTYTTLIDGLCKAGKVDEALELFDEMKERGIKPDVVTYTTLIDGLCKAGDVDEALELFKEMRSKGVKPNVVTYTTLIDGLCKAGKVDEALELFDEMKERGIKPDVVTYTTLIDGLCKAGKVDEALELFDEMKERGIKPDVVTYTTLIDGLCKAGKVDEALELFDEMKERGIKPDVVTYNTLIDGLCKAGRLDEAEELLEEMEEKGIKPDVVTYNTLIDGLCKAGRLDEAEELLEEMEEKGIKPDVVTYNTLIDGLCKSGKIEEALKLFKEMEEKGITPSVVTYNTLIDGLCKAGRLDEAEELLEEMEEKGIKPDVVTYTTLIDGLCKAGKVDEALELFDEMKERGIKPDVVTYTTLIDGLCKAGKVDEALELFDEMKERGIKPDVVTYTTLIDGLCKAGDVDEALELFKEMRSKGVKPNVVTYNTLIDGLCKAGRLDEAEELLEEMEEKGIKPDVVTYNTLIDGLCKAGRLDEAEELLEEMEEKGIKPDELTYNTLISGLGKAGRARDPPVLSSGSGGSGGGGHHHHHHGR
Description: RPB-ELISA. Conditions: tags: N-terminal luciferase, C-terminal 6xHis; label: 5'-biotin; ssRNA. As to the method:
RNA probes consisting of a designed 30-base sequence containing 18 bases of the target sequence and modified by biotinylation at the 5′ end (RNA_1, RNA_2, RNA_3, RNA_4, and RNA_5, SEQ ID NOS: 61 to 65) were synthesized (Grainer). To a streptavidin-coated plate (Thermo fisher), the 5′-end biotinylated RNA probes were added, reaction was allowed at room temperature for 30 minutes, and the plate was washed with a lysis buffer (20 mM Tris-HCl, pH 7.6, 150 mM NaCl, 5 mM MgCl₂, 0.5% NP-40, 1 mM DTT, 0.1% BSA). For background measurement, wells to which RNA was not added, but 100 μL of the lysis buffer, 1 μL of 100 mM DTT, and 1 μL of 40 unit/4 RNase inhibitor (Takara, 2313A) were added were also prepared. Then, 200 μL of a blocking buffer (20 mM Tris-HCl, pH 7.6, 150 mM NaCl, 5 mM MgCl₂, 0.5% NP-40, 1 mM DTT, 1% BSA) was added, and the plate surface was blocked at room temperature for 30 minutes. Then, 100 μL of E. coli lysate containing luciferase-fused PPR protein having a luminescence level of 1.5×10⁸ LU/μL was added to each well, and the binding reaction was allowed at room temperature for 30 minutes. The well was washed 5 times with 200 μL of a washing buffer (20 mM Tris-HCl, pH 7.6, 150 mM NaCl, 5 mM MgCl₂, 0.5% NP-40, 1 mM DTT). […] The background (luminescence signal value obtained with adding the PPR protein and without adding RNA) was subtracted from the luminescences of the samples to which a solution containing each RNA and PPR protein was added, and the obtained values were used as the binding powers between the PPR protein and RNA.
By using the v2 motif, PPR proteins for 23 kinds of target sequences (T_1 to T_3, and T_5 to T_24, SEQ ID NOS: […]) were prepared (NL_v2_PPR1 to 3, and NL_v2_PPR5 to 24, SEQ ID NOS: 56 to 58 and 70 to 88), and RPB-ELISA was used to analyze bindings of all the combinations. The experimental method was the same as that used in Example 3.
On to GGUUAGAGAUACAGUGUG, for which the binding signal came out at 22 log2 luminescence.
